“And” between values parts separate entries of the source, which are not always exact repeats. Equal entries are not always repeated. Inconclusive results are not listed. Some structures have more than one record in an assay (separate samples or runs), and their calls can disagree. The source made the active and inactive calls. Unless noted, the call rests on the fitted dose curve; in most records, active means well fitted curve in the direction sought with a large enough effect in the repeat runs; inconclusive means weak or mixed curves; inactive means no such curve, though single readings can be large; an effect the other way counts as inactive or inconclusive.

Assay [1] is described as follows: qHTS assay for identifying genotoxic compounds that show differential cytotoxicity against isogenic chicken DT40 cell lines with known DNA damage response pathways - wild type cell line (AID 743012). Further: nearly all actives have a fitted effect of over 60% in size. Further: potency means the concentration at half of the fitted maximal effect. The note with it: DT40 wild type chicken cells viability, CellTiter-Glo, 40 h; series mostly up to 68.4 µM. Put shortly: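 Luminescent ATP viability signal (CellTiter-Glo, 30 min RT) recorded after wild type DT40 cells were incubated with compounds for 40 h at 37 C/5% CO2.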
Background: qHTS replaces the single test concentration by a dilution series.

The nature of assay [2]: qHTS assay for identifying genotoxic compounds that show differential cytotoxicity against isogenic chicken DT40 cell lines with known DNA damage response pathways - Rev3 mutant cell line (AID 743014). Further: nearly all actives have a fitted effect of over 55% in size. Further: potency means the concentration at half of the fitted maximal effect. The note with it: chicken DT40 Rev3-/- viability, CellTiter-Glo, 40 h; series mostly up to 68.4 µM.
Assay [3] is described as follows: qHTS assay for identifying genotoxic compounds that show differential cytotoxicity against isogenic chicken DT40 cell lines with known DNA damage response pathways - Rad54/Ku70 mutant cell line (AID 743015). Further: nearly all actives have a fitted effect of over 60% in size. Further: potency means the concentration at half of the fitted maximal effect. The note with it: DT40 Rad54/Ku70 mutant viability, CellTiter-Glo, 40 h; series mostly up to 66.8 µM.
Assay [4] is described as follows: qHTS assay to identify small molecule antagonists of the androgen receptor (AR) signaling pathway - cell viability counter screen (AID 743033; further: nearly all actives have a fitted effect of over 45% in size; further: potency means the concentration at half of the fitted maximal effect). As to conditions: AR-bla HEK293 viability, CellTiter-Glo luminescence, 16 h; series mostly up to 58.5 µM.
A short description of assay [5]: qHTS assay to identify small molecule antagonists of the androgen receptor (AR) signaling pathway using the MDA cell line - cell viability counter screen (AID 743041; further: nearly all actives have a fitted effect of over 45% in size; further: potency means the concentration at half of the fitted maximal effect). As to conditions: MDA-kb2 viability, CellTiter-Fluor, 16 h, cells co-treated with R1881 androgen agonist; series mostly up to 70.3 µM. Put shortly: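 qHTS viability read-out; MDA-kb2 AR-luc; R1881-stimulated; 16 h exposure at 37C, 0% CO2; CellTiter-Fluor, 30 min; fluorescence intensity.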

Assay [6] is described as follows: qHTS assay to identify small molecule antagonists of the glucocorticoid receptor (GR) signaling pathway - cell viability counter screen (AID 720693). Further: nearly all actives have a fitted effect of over 55% in size. The note with it: GR-bla HeLa viability, CellTiter-Glo luminescence, 18 h, with 5 nM dexamethasone present; series mostly up to 58.5 µM.
In assay [7] the target is Androgen receptor (Homo sapiens) (UniProt P10275). Briefly: qHTS assay to identify small molecule antagonists of the androgen receptor (AR) signaling pathway (AID 743035; active means well fitted inhibition curve with a large enough effect in the signal ratio in the repeat runs, not every such curve was filed as active; the % refers to the signal ratio; further: potency means the concentration at half of the fitted maximal effect). The note with it: HEK293 AR-UAS-bla, R1881-stimulated, beta-lactamase FRET, 16 h; series mostly up to 58.5 µM. Put shortly: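 Quantitative HTS of the Tox21 10K library used HEK293 AR-UAS-bla cells stimulated with R1881 alongside compound for 16 h at 37C, followed by beta-lactamase FRET detection (LiveBLAzer B/G, 2 h, RT).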
Chain of Androgen receptor (Homo sapiens) (P10275 whole entry, looked up): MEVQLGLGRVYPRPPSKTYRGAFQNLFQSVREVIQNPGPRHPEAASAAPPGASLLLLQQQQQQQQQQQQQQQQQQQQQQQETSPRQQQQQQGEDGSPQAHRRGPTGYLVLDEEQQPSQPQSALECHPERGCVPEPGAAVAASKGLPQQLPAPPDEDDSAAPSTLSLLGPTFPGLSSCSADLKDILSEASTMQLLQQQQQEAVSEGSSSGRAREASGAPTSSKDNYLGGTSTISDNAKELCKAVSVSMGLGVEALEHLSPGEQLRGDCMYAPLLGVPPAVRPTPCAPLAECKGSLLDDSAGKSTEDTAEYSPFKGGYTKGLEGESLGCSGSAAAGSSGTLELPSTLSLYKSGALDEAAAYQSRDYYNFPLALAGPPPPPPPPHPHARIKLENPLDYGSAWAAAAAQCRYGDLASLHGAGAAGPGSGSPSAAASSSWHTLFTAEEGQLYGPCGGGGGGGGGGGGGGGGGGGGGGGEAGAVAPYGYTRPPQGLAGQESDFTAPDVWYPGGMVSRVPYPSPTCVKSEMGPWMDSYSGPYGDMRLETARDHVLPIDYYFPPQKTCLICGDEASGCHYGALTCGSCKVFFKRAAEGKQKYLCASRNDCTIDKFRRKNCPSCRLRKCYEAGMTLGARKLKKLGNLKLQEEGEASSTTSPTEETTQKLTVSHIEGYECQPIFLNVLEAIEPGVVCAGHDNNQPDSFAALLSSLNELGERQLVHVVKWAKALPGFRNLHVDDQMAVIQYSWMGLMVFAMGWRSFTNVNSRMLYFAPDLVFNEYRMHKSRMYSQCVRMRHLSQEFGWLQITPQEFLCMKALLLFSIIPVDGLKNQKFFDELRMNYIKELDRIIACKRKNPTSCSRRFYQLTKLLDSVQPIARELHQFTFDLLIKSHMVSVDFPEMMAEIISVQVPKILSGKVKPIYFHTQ

Assay [8] has the same target. Briefly: qHTS assay to identify small molecule agonists of the androgen receptor (AR) signaling pathway (AID 743036; active means well fitted activation curve with a large enough effect in the signal ratio in the repeat runs, with a control signal flat, not every such curve was filed as active; the % refers to the signal ratio). As to conditions: HEK293 AR-UAS-bla GripTite, beta-lactamase FRET ratio, 16 h; series mostly up to 62.4 µM. Put shortly: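 HEK293 cells stably carrying a UAS-driven beta-lactamase reporter (GeneBLAzer AR-UAS-bla-GripTite) were plated at 2,000 cells/well, rested 4 h at 37C, then exposed to compounds in DMSO for 16 h. LiveBLAzer B/G FRET substrate was added for 2 h at room temperature; fluorescence read.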

The target is the same in assay [9]. Briefly: qHTS assay to identify small molecule agonists of the androgen receptor (AR) signaling pathway using the MDA cell line (AID 743040; further: nearly all actives have a fitted effect of over 20% in size). The note with it: MDA-kb2 AR-luc cells, MMTV luciferase, 16 h, stronger effect = higher value; series mostly up to 70.3 µM. Put shortly: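 Agonist activity is measured as luciferase luminescence in human MDA-kb2 cells whose MMTV reporter responds to both AR and GR. Compounds in DMSO incubate 16 h at 37C, 0% CO2, and ONE-Glo is read after 30 min.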

A short description of assay [10]: qHTS assay to identify small molecule antagonists of the thyroid receptor (TR) signaling pathway - cell viability counter screen (AID 743064). Further: nearly all actives have a fitted effect of over 50% in size. Further: potency means the concentration at half of the fitted maximal effect. As to conditions: GH3.TRE-Luc viability, CellTiter-Fluor, 24 h; series mostly up to 70.3 µM. Put shortly:
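GH3.TRE-Luc rat pituitary cells carrying a TRE-luciferase reporter were treated with compound plus 1 nM T3 (final) for 23.5 h at 37 °C. Viability was then read in the same wells by CellTiter-Fluor fluorescence after a further 30 min.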
On the % scale 0 is the no-effect control and ±100 the full control effect.

In the case of `C[N+]1([O-])CCOCC1`, the Potency entry in [1], in assay [2], in assay [3], in assay [4] and in assay [5] was “inactive” throughout.
In the case of `NC(=Nc1ccccc1)Nc1ccccc1`, the Potency entry in assay [6], in assay [4] and in [5] was “inactive” in each case. Further, the Potency result is “inactive and 42 µM (active)” in [2]; “inactive and 61.1 µM (active)” in assay [3].
As for `CCc1cc(C(C)(C)C)c(O)c(C(C)(C)C)c1`, the Potency entry in [6], in [3], in assay [4] and in assay [5] was “inactive” in each case. Also, the Potency result in assay [2] is “inactive and 15.4 µM (active)”.
With `Cc1ccc(S(=O)(=O)Oc2ccc(N=Nc3ccc(-c4ccc(N=Nc5c(O)ccc6cc(S(=O)(=O)O)cc(S(=O)(=O)O)c56)c(C)c4)cc3C)cc2)cc1`, the Potency result in assay [6], in assay [4], in assay [7] and in [8] was “inactive” in each case. The Potency in [2] is 27.4 µM (active) and 17.8 µM (active); in assay [3] it was 54.7 µM (active) and 11.2 µM (active); in assay [10], 27.4 µM (active) and 17.8 µM (active). Also, the compound was called inactive in [9].
As to `Nc1nc(=S)c2[nH]cnc2[nH]1`, the Potency is 1.88 µM (active) and 1.33 µM (active) and 686 nM (active) in assay [2]; 1.33 µM (active) [middle of 4 runs] in [3]; 26.8 µM (active) and 1.95 µM (active) in assay [4]; 16.9 µM (active) and 10.7 µM (active) and 6.92 µM (active) in [7]. In addition, the Potency result in assay [8], in [5] and in assay [10] was “inactive” each time. Besides, the result in [9] was inactive.
`CN(C)c1ccc2nc3ccc(=[N+](C)C)cc-3sc2c1`: the Potency in assay [1] is 473 nM (active) and 2.34 µM (active) and 686 nM (active); in assay [2], 750 nM (active) and 587 nM (active) and 686 nM (active); in assay [3], 422 nM (active) and 262 nM (active) and 386 nM (active); in assay [4] it was 1.87 µM (active) and 3.09 µM (active); in assay [5], 5.96 µM (active) and 11.7 µM (active) and 17.2 µM (active); in [10], 15 µM (active) and 26.2 µM (active) and 54.5 µM (active).
For `CC(=O)OCC1=C(C(=O)O)N2C(=O)[C@@H](NC(=O)Cc3cccs3)[C@H]2SC1`, the Potency result in assay [6], in assay [3], in assay [4], in assay [5] and in [10] was “inactive” in each case.
In the case of `CCCCCCCCCCCCCCCCCl`, the Potency result in assay [6], in [2], in assay [3], in assay [4], in [5] and in [10] was “inactive” each time.
For the compound `CCCC(=O)c1ccccc1`, the Potency entry in assay [6], in [3], in assay [4], in [7], in assay [5] and in assay [10] was “inactive” throughout. The compound was called inactive in [9].
Turning to `O=C1NCC2(CCN(CCc3ccccc3)CC2)O1`, the Potency entry in assay [4] and in assay [10] was “inactive” throughout.
With `CC(C)(C)c1ccc(O)c(C(C)(C)C)c1`, the Potency in [1] was 27.3 µM (active); in assay [2], 27.2 µM (active) and 24.3 µM (active); in assay [3], 30.5 µM (active) and 27.3 µM (active); in assay [10], 27.2 µM (active) and 30.6 µM (active). Also, in [5], the Potency result was “inactive”.
On to `CCN(CC)CCOc1ccc(/C(=C(\Cl)c2ccccc2)c2ccccc2)cc1`, for which the Potency in assay [1] is 1.19 µM (active) and 140 nM (active); in assay [2], 422 nM (active) and 24.8 nM (active); in assay [3], 1.68 µM (active) and 44.2 nM (active); in [4], 15.8 µM (active); in assay [10], 7.5 µM (active) and 7.86 µM (active).
As for `Cc1ccc(-c2cc(C(F)(F)F)nn2-c2ccc(S(N)(=O)=O)cc2)cc1`, the Potency in assay [1] was 23.7 µM (active) and 27.3 µM (active); in [2], 21.1 µM (active) and 54.3 µM (active) and 24.3 µM (active); in assay [3] it was 29.8 µM (active) and 54.3 µM (active) and 24.3 µM (active); in assay [4], 34.5 µM (active) and 43.6 µM (active); in assay [7] it was 23.9 µM (active); in assay [10], 26.6 µM (active) and 48.4 µM (active). The Potency result in assay [8] and in assay [5] was “inactive” throughout. The compound was called inactive in assay [9].
As to `COc1ccc(Cc2cnc(N)nc2N)cc1OC`, the Potency entry in [6], in [4], in [7], in [8] and in [10] was “inactive” each time. In addition, the compound was classed as inactive in assay [9].
Take `COc1ccc(CCN2CCC(Nc3nc4ccccc4n3Cc3ccc(F)cc3)CC2)cc1`: the Potency in assay [1] was 5.96 µM (active) and 7.01 µM (active); in [2], 7.5 µM (active) and 6.25 µM (active); in assay [3] it was 8.41 µM (active) and 8.82 µM (active); in [4] it was 21.3 µM (active) and 6.3 µM (active); in [5] it was 39.4 µM (active); in assay [10] it was 5.31 µM (active) and 1.25 µM (active).
Regarding `NC(N)=NC(=O)Cc1c(Cl)cccc1Cl`, the Potency result in assay [6], in assay [2], in assay [3], in assay [4] and in assay [5] was “inactive” in each case.
Regarding `O=C(O[C@@H]1Cc2c(O)cc(O)cc2O[C@@H]1c1cc(O)c(O)c(O)c1)c1cc(O)c(O)c(O)c1`, the Potency result in assay [6] and in assay [4] was “inactive” throughout. For the same compound, the Potency was 54.6 µM (active) in [2]; 48.7 µM (active) and 52.5 µM (active) in [10].
On to `CC(C)C(=O)c1c(C(C)C)nn2ccccc12`, for which the Potency result in assay [6], in assay [2], in assay [4], in assay [5] and in [10] was “inactive” in each case.
On to `BrC1CCC(Br)C(Br)CCC(Br)C(Br)CCC1Br` (centres undefined), for which the Potency in [1] was 46.1 µM (active); in [2], “inactive and 41.1 µM (active)”; in assay [3], “inactive and 25.9 µM (active)”; in assay [4], 46.5 µM (active); in [10], 5.43 µM (active) and 20.6 µM (active). Also, the Potency entry in assay [7], in assay [8] and in [5] was “inactive” in each case. Further, the call in assay [9] was inactive.
On to `CCCCOCCOC(=O)c1ccccc1C(=O)OCCOCCCC`, for which the Potency result in assay [6], in assay [5] and in [10] was “inactive” each time. In addition, the Potency in assay [2] is 42.4 µM (active) and 27.3 µM (active); in assay [3], 42.4 µM (active) and 61.1 µM (active); in [4] it was 53.8 µM (active) and inactive.
With `C=CC(=O)OCCCCCCOC(=O)C=C`, the Potency in assay [1] is 24.3 µM (active); in assay [2], 55.1 µM (active) and 30.6 µM (active); in assay [3], 69.4 µM (active) and 24.3 µM (active); in [10] it was 55.1 µM (active) and 54.5 µM (active). Further, the compound was called inactive in [9]. Besides, the Potency entry in [5] was “inactive”.
`CC1=CC(=O)c2ccccc2C1=O`: the Potency in assay [1] is 21.1 µM (active) and 13.7 µM (active); in assay [2] it was 23.7 µM (active) and 12.2 µM (active); in [3] it was 26.6 µM (active) and 15.4 µM (active); in assay [4], “inactive and 21.9 µM (active)”; in assay [10], 13.7 µM (active). Further, the Potency result in assay [7] was “inactive”. Also, the result in assay [9] was inactive.
As to `Cc1c(O)cccc1C(=O)N[C@@H](CSc1ccccc1)[C@H](O)CN1C[C@H]2CCCC[C@H]2C[C@H]1C(=O)NC(C)(C)C`, the Potency in assay [1] is 11.9 µM (active) and 29.8 µM (active); in [2] it was 13.3 µM (active) and 23.7 µM (active); in [3], 13.3 µM (active) and 18.8 µM (active); in assay [4] it was 19 µM (active) and 16.9 µM (active); in [7], 10.7 µM (active) and 6.74 µM (active); in assay [5], 27.8 µM (active) and 59.5 µM (active). In addition, in [10], the Potency was 5.31 µM (active) and 2.11 µM (active). Besides, the compound was called inactive in assay [9].
Turning to `O=C(O)CCc1ccccc1`, the Potency result in assay [1], in [2], in assay [3], in [4], in assay [5] and in [10] was “inactive” in each case.
With `c1ccc2cc3c(ccc4ccccc43)cc2c1`, the Potency entry in assay [6], in [2], in [3], in assay [4], in assay [5] and in [10] was “inactive” each time.
As to `CC[C@@H](N)CO`, the Potency result in assay [1], in [2], in assay [3], in assay [4] and in [5] was “inactive” throughout.
As to `CC(C)(C)NCC(O)c1cc(O)cc(O)c1` (centres undefined), the Potency result in assay [1], in assay [3], in assay [4] and in assay [5] was “inactive” each time.

For the origin of these results see PubChem BioAssay (Tox21).
